Results published in PubChem BioAssay (Tox21).
Records with an inconclusive call do not appear. A call without a number means that no potency is given here. Activity calls are given as the source filed them. Unless noted, calls come from the whole dose curve; as a rule, active = well fitted curve in the direction sought with a large enough effect in the repeat runs; inconclusive = weak or mixed curves; inactive = no such curve, though single readings can be large; an effect the other way counts as inactive or inconclusive.

Tests used:
[1] = qHTS assay to identify small molecule agonists of the sonic hedgehog signaling (Shh) pathway (AID 1259368; calls by dose curve; note: series mostly up to about 92 µM; nearly all actives have a fitted effect of over 15% in size)
Procedure, shortened: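 NIH/3T3-derived 3T3Gli1-Luc cells carrying a stably integrated Gli1 response element–firefly luciferase reporter were plated, left 4 hr at 37 C, then given compounds in DMSO for 24 hr. Luminescence was read 30 min after adding luciferase reagent.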

[2] = qHTS assay to identify small molecule antagonists of the sonic hedgehog signaling (Shh) pathway (AID 1259369; calls by dose curve; note: nearly all actives have a fitted effect of over 45% in size; note: potency is the fitted concentration of half-maximal effect)
Procedure, shortened: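 NIH/3T3-derived 3T3Gli1-Luc cells with stably integrated Gli1-Luc reporter were preincubated 4hr at 37 C, then given compounds in DMSO plus Shh conditioned medium and incubated 24hr. Firefly luciferase luminescence read after 30min reagent at room temperature.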

[3] = molecular target: Estrogen receptor beta (Homo sapiens) (UniProt Q92731); test: qHTS assay to identify small molecule agonists of the estrogen receptor beta (ER-beta) signaling pathway (AID 1259377; active = well fitted activation curve with a large enough effect in the signal ratio in the repeat runs, not every such curve was filed as active; the % refers to the signal ratio; note: potency is the fitted concentration of half-maximal effect)
Procedure, shortened: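 In HEK293T cells bearing a UAS-beta-lactamase reporter under ER-beta control, DMSO-delivered compounds were incubated for 16 hr at 37C. Activity was detected as fluorescence 2 hours after LiveBLAzer B/G FRET substrate addition.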

[4] = qHTS assay to identify small molecule agonists of the androgen receptor (AR) signaling pathway in the presence of an antagonist - cell viability counter screen (AID 1259379); note: series mostly up to about 92 µM; nearly all actives have a fitted effect of over 25% in size
Procedure, shortened: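 MDA-kb2 human breast carcinoma cells (stable MMTV-luciferase, AR/GR responsive) were seeded 3,000 cells/well, pre-incubated 5 hr at 37C without CO2, then given 3.0uM nilutamide and compounds at 15 concentrations for 16 hr. Viability was read by CellTiter-Fluor fluorescence.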

[5] = qHTS assay to identify small molecule agonists of the estrogen receptor beta (ER-beta) signaling pathway - cell viability counter screen (AID 1259380); note: nearly all actives have a fitted effect of over 30% in size; note: potency is the fitted concentration of half-maximal effect
Procedure, shortened: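 ER-beta-UAS-bla HEK293T cells in medium with 2% charcoal-stripped FBS were preincubated 6 hr at 37C, dosed with compound in DMSO for 16 hr, then after the bla read, CellTiter-Glo was added for 30 min at room temperature; luminescence recorded.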

[6] = molecular target: Estrogen receptor (Homo sapiens) (UniProt P03372); test: qHTS assay to identify small molecule agonists of the estrogen receptor alpha (ER-alpha) signaling pathway in the presence of an antagonist (AID 1259383; calls by dose curve; note: nearly all actives have a fitted effect of over 15% in size; note: potency is the fitted concentration of half-maximal effect; for activation: top concentration of the series differs between compounds)
Procedure, shortened: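 VM7Luc4E2 cells (endogenous full-length ER-alpha, 4×ERE-luciferase) were precultured 5 days in phenol red-free medium with 10% charcoal-stripped FBS, given 10.0nM ICI-182,780 (final), then treated with compounds at 15 concentrations for 22hr at 37C; luminescence read with ONE-Glo.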

[7] = qHTS assay to identify small molecule agonists or antagonists of the thyroid stimulating hormone receptor (TSHR) signaling pathway - wild type cell line counter screen (AID 1259384; calls by dose curve)
Procedure, shortened: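 Wild-type HEK293 cells were plated 18 h at 37 C/5% CO2, pin-dosed with compound plus Ro20-1724 medium, held 30 min at room temperature, then given cAMP-d2 and anti-cAMP-cryptate; fluorescence was read after 1 h. Fifteen concentrations, triplicate.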

[8] = molecular target: Thyrotropin receptor (Homo sapiens) (UniProt P16473); test: qHTS assay to identify small molecule antagonists of the thyroid stimulating hormone receptor (TSHR) signaling pathway (AID 1259385; calls by dose curve; note: nearly all actives have a fitted effect of over 20% in size; note: potency is the fitted concentration of half-maximal effect)
Procedure, shortened: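 TSHR-HEK293 cells were plated and held 18 h at 37C/5% CO2, then given compound plus Ro20-1724 and stimulated with TSH at 1.5 ng/mL final. After 30 min at room temperature, cAMP was detected with cAMP-d2/anti-cAMP-cryptate (1 h) by fluorescence.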

[9] = molecular target: Progesterone receptor (Homo sapiens) (UniProt P06401); test: qHTS assay to identify small molecule agonists of the progesterone receptor (PR) signaling pathway (AID 1346784; calls by dose curve; note: nearly all actives have a fitted effect of over 30% in size)
Procedure, shortened: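 Using charcoal-stripped serum (2%) to limit endogenous steroids, PR-UAS-bla HEK 293T cells received compounds for 16 hr at 37C after 6 hr plating; beta-lactamase FRET fluorescence was recorded following 2 hr substrate loading at room temperature.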

[10] = qHTS assay to identify small molecule antagonists of the progesterone receptor (PR) signaling pathway - cell viability counter screen (AID 1346798); note: nearly all actives have a fitted effect of over 50% in size; note: potency is the fitted concentration of half-maximal effect
Procedure, shortened: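 ATP content as viability readout: CellTiter-Glo luminescence, 30 min room temperature, in PR-UAS-bla HEK293T cells after 16 hr compound/R5020 treatment at 37C and 5% CO2.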

[11] = qHTS assay to identify small molecule agonists of the progesterone receptor (PR) signaling pathway - cell viability counter screen (AID 1346799; calls by dose curve; note: nearly all actives have a fitted effect of over 45% in size; note: potency is the fitted concentration of half-maximal effect)
Procedure, shortened: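 Cytotoxicity in PR-bla HEK293T cells: 16 h compound, 37C; CellTiter-Glo added post-FRET read; luminescence after 30 min RT.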

[12] = qHTS assay to identify small molecule antagonists of the TGF-beta/Smad signaling pathway - cell viability counter screen (AID 1346824); note: nearly all actives have a fitted effect of over 50% in size
Procedure, shortened: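 SBE-bla HEK 293T cells were plated overnight at 37 C, then given compounds in DMSO plus TGF-beta1 (added as 0.25 ng/mL solution) for 5 hr. After the bla read, CellTiter-Glo was added to the same wells and luminescence read after 30 min at room temperature.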

[13] = qHTS assay to identify small molecule agonists of the TGF-beta/Smad signaling pathway - cell viability counter screen (AID 1346829); note: top concentration of the series differs between compounds; nearly all actives have a fitted effect of over 45% in size
Procedure, shortened: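 SBE-bla HEK 293T cells plated overnight, compound exposure 5 hr at 37 C. Viability read in the same wells by CellTiter-Glo luminescence after 30 min at room temperature, following the beta-lactamase read.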

[14] = qHTS assay to identify small molecule agonists of the TGF-beta/Smad signaling pathway (AID 1346859; active = well fitted activation curve with a large enough effect in the signal ratio in the repeat runs, not every such curve was filed as active; the % refers to the signal ratio; note: series mostly up to about 77 µM)
Procedure, shortened: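 Stable Smad binding element-beta-lactamase HEK 293T cells; 5 hr compound exposure at 37 C under 5% CO2; 2 hr room-temperature substrate step; fluorescence excited at 405 nm, collected at 460 nm and 530 nm.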

[15] = qHTS assay to identify small molecule antagonists of the estrogen receptor beta (ER-beta) signaling pathway - cell viability counter screen (AID 1259382); note: nearly all actives have a fitted effect of over 55% in size; note: potency is the fitted concentration of half-maximal effect
Procedure, shortened: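 ER-beta-UAS-bla HEK293T cells (2,000/well, 2% charcoal-stripped FBS) were pre-incubated 6 hr at 37C, then given compound plus 1nM final 17-beta-estradiol for 16 hr. Viability was read in the same wells by CellTiter-Glo luminescence after 30 min at room temperature.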

[16] = qHTS assay to identify small molecule agonists of the estrogen receptor alpha (ER-alpha) signaling pathway in the presence of an antagonist - cell viability counter screen (AID 1259386);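 note: series mostly up to about 92 µM; cells exposed to compounds for 22 h at 37 °C before the viability read; nearly all actives have a fitted effect of over 30% in size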
Procedure, shortened: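 VM7Luc4E2 cells (endogenous full-length ER-alpha, 4×ERE-luciferase) were held 5 days in phenol red-free medium with 10% charcoal-stripped FBS, plated, then given 10.0nM ICI-182,780 and compounds at 15 concentrations for 22hr at 37C; viability read by CellTiter-Fluor fluorescence.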

[17] = molecular target: Progesterone receptor (Homo sapiens) (UniProt P06401); test: qHTS assay to identify small molecule antagonists of the progesterone receptor (PR) signaling pathway (AID 1346795; active = well fitted inhibition curve with a large enough effect in the signal ratio in the repeat runs, not every such curve was filed as active; the % refers to the signal ratio; note: potency is the fitted concentration of half-maximal effect)
Procedure, shortened: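 Inhibition of R5020-induced (1 nM final) beta-lactamase reporter signal in PR-UAS-bla HEK293T cells was scored by FRET fluorescence after overnight (16 hr) compound treatment.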

[18] = molecular target: Thyrotropin-releasing hormone receptor (Homo sapiens) (UniProt P34981); test: qHTS assay to identify small molecule antagonists of the thyrotropin-releasing hormone receptor (TRHR) signaling pathway (AID 1346877; active = well fitted inhibition curve with a large enough effect in the repeat runs, not every such curve was filed as active; note: series mostly up to about 51 µM)
Procedure, shortened: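 TRHR-expressing HEK293 cells were seeded, cultured 18 h at 37 °C, then loaded with calcium dye for 2 h. Compounds were pre-incubated 5 min at room temperature before 1 nM TRH (final) was added, and kinetic fluorescence was recorded for 3 min.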

[19] = molecular target: Androgen receptor (Homo sapiens) (UniProt P10275); test: qHTS assay to identify small molecule agonists of the androgen receptor (AR) signaling pathway in the presence of an antagonist (AID 1259381; calls by dose curve; note: nearly all actives have a fitted effect of over 15% in size; note: potency is the fitted concentration of half-maximal effect)
Procedure, shortened: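 MDA-kb2 human breast carcinoma cells carrying an MMTV-luciferase reporter (AR- and GR-responsive) were treated with compounds at 15 concentrations plus 3.0uM final nilutamide for 16hr at 37C without CO2; luminescence was read after ONE-Glo addition.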

[20] = molecular target: Estrogen receptor beta (Homo sapiens) (UniProt Q92731); test: qHTS assay to identify small molecule antagonists of the estrogen receptor beta (ER-beta) signaling pathway (AID 1259378; active = well fitted inhibition curve with a large enough effect in the signal ratio in the repeat runs, not every such curve was filed as active; the % refers to the signal ratio; note: potency is the fitted concentration of half-maximal effect)
Procedure, shortened: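 ER-beta-UAS-bla HEK293T (GripTite) cells in 2% charcoal-stripped FBS medium were preincubated 6 hr at 37C, dosed with compound, then stimulated with 1 nM E2 (final) for 16 hr; beta-lactamase reporter read by B/G FRET fluorescence after 2 hr substrate loading.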

Sequence of Androgen receptor (Homo sapiens) (P10275 whole entry, looked up): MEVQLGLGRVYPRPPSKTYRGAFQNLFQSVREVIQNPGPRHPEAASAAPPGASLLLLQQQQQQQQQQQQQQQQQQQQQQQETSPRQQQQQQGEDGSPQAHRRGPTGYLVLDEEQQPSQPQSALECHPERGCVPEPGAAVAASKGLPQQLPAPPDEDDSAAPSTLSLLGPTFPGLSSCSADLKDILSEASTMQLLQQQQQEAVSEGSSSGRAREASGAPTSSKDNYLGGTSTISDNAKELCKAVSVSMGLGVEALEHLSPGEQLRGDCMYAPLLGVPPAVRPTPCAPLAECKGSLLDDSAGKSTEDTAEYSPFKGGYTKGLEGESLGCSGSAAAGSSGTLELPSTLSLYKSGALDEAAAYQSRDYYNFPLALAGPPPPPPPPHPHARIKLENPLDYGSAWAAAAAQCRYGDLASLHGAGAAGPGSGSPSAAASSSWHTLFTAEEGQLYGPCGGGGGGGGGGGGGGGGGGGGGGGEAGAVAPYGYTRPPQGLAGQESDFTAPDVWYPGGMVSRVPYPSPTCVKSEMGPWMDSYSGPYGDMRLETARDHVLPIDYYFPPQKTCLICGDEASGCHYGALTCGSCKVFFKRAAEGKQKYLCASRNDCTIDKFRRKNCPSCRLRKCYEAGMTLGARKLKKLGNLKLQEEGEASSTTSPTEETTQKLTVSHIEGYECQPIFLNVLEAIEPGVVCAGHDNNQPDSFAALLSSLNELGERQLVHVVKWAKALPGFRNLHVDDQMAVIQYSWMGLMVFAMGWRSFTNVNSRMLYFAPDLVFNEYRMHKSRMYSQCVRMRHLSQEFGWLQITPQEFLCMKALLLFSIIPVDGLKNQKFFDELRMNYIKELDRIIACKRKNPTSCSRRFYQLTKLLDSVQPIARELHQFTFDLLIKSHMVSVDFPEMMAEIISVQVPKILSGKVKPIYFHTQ
Sequence of Estrogen receptor beta (Homo sapiens) (Q92731 whole entry, looked up): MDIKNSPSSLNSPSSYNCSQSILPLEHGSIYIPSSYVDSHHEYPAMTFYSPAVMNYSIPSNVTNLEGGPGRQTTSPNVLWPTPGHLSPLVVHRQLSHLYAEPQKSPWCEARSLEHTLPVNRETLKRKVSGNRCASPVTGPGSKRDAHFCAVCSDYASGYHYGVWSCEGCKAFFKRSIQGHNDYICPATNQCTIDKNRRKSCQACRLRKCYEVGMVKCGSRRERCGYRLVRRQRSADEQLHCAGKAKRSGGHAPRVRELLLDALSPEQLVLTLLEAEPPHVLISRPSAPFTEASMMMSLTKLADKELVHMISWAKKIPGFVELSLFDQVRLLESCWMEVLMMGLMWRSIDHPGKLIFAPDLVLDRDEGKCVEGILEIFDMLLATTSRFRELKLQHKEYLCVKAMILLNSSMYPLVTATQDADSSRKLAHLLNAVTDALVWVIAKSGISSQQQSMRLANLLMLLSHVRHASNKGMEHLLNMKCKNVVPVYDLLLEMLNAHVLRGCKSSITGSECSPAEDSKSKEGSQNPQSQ
Sequence of Progesterone receptor (Homo sapiens) (P06401 whole entry, looked up): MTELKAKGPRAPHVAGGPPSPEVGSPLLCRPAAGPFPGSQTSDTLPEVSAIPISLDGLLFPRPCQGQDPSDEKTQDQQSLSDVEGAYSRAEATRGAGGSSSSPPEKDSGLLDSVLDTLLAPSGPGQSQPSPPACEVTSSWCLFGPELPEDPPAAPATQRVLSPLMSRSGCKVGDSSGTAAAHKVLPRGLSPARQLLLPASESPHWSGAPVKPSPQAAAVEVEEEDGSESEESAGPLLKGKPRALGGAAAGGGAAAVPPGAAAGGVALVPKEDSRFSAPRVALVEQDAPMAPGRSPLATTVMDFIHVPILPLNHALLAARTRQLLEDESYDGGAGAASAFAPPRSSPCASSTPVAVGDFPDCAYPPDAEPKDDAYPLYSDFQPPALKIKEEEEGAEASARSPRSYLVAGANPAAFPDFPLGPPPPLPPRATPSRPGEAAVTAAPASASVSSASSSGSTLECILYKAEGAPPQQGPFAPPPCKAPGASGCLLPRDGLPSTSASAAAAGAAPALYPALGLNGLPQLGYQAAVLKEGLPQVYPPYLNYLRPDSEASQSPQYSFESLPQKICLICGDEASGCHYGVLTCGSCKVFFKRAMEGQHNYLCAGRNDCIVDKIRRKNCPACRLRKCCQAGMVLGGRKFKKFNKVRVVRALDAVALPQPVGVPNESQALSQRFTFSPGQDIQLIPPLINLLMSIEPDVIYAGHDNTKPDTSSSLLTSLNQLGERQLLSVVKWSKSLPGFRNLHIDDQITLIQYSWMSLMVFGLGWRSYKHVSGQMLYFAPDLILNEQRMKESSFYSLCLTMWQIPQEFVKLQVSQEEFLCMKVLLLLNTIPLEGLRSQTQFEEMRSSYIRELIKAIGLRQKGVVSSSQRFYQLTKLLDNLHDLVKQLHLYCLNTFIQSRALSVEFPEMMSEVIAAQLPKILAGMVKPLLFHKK
Sequence of Thyrotropin receptor (Homo sapiens) (P16473 whole entry, looked up): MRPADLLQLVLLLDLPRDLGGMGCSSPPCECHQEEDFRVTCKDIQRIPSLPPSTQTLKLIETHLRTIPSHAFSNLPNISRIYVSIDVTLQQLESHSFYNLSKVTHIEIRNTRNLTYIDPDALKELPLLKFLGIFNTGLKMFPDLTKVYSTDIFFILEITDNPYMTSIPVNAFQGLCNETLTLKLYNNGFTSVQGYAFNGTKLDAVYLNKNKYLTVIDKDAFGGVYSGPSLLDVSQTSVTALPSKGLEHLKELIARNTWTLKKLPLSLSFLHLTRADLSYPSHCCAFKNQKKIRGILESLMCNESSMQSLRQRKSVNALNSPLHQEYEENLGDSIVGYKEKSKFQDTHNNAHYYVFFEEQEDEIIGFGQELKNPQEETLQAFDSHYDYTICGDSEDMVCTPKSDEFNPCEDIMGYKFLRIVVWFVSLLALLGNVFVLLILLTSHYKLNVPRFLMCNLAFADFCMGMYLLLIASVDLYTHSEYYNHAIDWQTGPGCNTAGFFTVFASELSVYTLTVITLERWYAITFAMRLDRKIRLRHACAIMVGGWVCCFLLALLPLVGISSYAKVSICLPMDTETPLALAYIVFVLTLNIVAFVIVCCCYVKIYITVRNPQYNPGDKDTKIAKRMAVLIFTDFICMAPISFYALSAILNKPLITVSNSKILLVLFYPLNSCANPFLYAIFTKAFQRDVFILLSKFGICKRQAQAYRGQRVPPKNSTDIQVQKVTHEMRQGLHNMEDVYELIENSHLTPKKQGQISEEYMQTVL
Sequence of Estrogen receptor (Homo sapiens) (P03372 whole entry, looked up): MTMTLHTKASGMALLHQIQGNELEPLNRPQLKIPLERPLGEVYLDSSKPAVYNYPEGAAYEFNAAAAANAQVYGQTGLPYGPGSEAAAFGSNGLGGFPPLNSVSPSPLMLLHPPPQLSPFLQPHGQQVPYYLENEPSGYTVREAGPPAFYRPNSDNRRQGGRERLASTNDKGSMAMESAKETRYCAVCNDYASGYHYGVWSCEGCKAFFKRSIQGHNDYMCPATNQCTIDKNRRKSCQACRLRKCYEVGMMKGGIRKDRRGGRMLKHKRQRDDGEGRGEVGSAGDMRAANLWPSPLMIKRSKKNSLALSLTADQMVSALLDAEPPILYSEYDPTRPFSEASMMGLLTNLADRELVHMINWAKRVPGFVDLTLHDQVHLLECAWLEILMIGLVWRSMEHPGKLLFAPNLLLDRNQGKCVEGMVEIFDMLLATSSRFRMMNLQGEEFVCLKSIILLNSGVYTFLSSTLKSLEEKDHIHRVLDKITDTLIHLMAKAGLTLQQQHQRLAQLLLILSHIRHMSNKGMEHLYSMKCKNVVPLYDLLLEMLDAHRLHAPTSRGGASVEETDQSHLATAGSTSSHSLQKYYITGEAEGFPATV
Sequence of Thyrotropin-releasing hormone receptor (Homo sapiens) (P34981 whole entry, looked up): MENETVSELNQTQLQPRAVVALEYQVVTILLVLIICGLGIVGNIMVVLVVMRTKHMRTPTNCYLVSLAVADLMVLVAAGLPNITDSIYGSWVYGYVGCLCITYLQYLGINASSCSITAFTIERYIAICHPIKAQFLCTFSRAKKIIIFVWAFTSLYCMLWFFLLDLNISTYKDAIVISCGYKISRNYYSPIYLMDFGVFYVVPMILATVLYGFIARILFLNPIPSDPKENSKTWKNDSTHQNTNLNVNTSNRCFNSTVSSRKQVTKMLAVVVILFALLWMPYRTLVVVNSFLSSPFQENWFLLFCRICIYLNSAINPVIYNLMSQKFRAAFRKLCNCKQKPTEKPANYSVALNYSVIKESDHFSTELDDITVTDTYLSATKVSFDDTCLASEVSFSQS

Compound | Potency [1] | Potency [2] | Potency [3] | Potency [4] | Potency [5] | Potency [6] | outcome [7] | Potency [8] | Potency [9] | Potency [10] | Potency [11] | outcome [12] | outcome [13] | outcome [14] | Potency [15] | Potency [16] | Potency [17] | outcome [18] | Potency [19] | Potency [20]
CCOc1cc(N)c(Cl)cc1C(=O)NCC1CN(Cc2ccc(F)cc2)CCO1 (configuration not stated) | inactive | inactive | inactive | inactive | 2.37 µM (active) | inactive | inactive | inactive | inactive | inactive | inactive | inactive | inactive | inactive |  |  |  |  |  | 
CCCCCCCCCCCC[N+](C)(C)CCCS(=O)(=O)[O-] | inactive | inactive | inactive | inactive |  | inactive | inactive | inactive | inactive | inactive |  | inactive | inactive | inactive | inactive | inactive | inactive | inactive |  | 
CC(=O)OCC(=O)[C@H]1CC[C@H]2[C@@H]3CCC4=CC(=O)CC[C@]4(C)[C@H]3CC[C@]12C | inactive | 11.9 µM (active) | inactive | inactive |  | inactive | inactive |  |  | inactive |  | inactive |  | inactive | inactive |  | inactive | inactive | 3.76 µM (active) | 
CC(Cl)C(Cl)Cl (configuration not stated) | inactive | inactive | inactive | inactive | inactive | inactive | inactive |  | inactive |  |  | inactive | inactive | inactive | inactive | inactive |  |  |  | 
CNCCCC1c2ccccc2C=Cc2ccccc21 | inactive | 9.44 µM (active) | inactive |  | 23.7 µM (active) | inactive |  | 26.6 µM (active) | inactive | 21.1 µM (active) | 10.6 µM (active) | inactive | inactive | inactive | 18.8 µM (active) | inactive |  |  |  | 11.9 µM (active)
CCC(=O)Oc1ccc(/C(CC)=C(\CC)c2ccc(OC(=O)CC)cc2)cc1 | inactive | 24.3 µM (active) | 0.0017 µM (active) | inactive |  | 0.0054 µM (active) | inactive | inactive |  |  |  | inactive | inactive | inactive | inactive | inactive | 12.2 µM (active) | inactive |  | 
CN(C(=O)C(Cl)Cl)c1ccc(OC(=O)c2ccco2)cc1 | inactive | inactive | inactive | inactive | inactive |  | inactive | inactive | inactive | inactive | inactive | inactive | inactive | inactive | inactive | inactive | inactive | inactive | inactive | 
O=S(=O)(c1ccccc1)c1ccc(Cl)cc1 | inactive | inactive | inactive | inactive | inactive | inactive |  | inactive |  | inactive |  | inactive | inactive | inactive | inactive |  | 24.3 µM (active) | inactive |  | 
CCCCC(CC)C(=O)OCCOCCOCCOCCOC(=O)C(CC)CCCC (configuration not stated) | inactive | inactive | inactive | inactive |  | inactive | inactive |  | inactive | inactive | inactive | inactive |  | inactive | inactive | inactive | inactive | inactive |  | inactive
CC(C)c1nnc2ccc(-c3ocnc3-c3cc(F)ccc3F)cn12 | inactive | 1.09 µM (active) | inactive | inactive | inactive | inactive |  | inactive | inactive |  |  | inactive | inactive |  | inactive | inactive |  | inactive |  | 
CC(=O)Oc1ccc2c(c1)CC[C@@H]1[C@@H]2CC[C@]2(C)[C@@H](O)CC[C@@H]12 | inactive | 1.19 µM (active) | 0.0008 µM (active) | inactive | inactive |  | inactive | inactive |  |  | inactive | inactive | inactive | inactive | inactive | inactive |  | inactive |  | 
Cc1cc(O)c2c(O)c3c(O)cccc3cc2c1 | inactive | inactive | inactive |  | inactive |  | inactive |  | inactive | inactive |  | inactive | inactive | inactive | inactive | inactive | inactive | inactive | inactive | 
CCC(Cc1ccccc1)(C(=O)c1ccc(N2CCOCC2)cc1)N(C)C (configuration not stated) | inactive | 19.3 µM (active) | inactive |  |  | inactive | inactive | inactive | inactive |  |  |  | inactive | inactive | inactive |  | 48.6 µM (active) | inactive |  | inactive
COC(=O)c1cc(Cl)ccc1NS(=O)(=O)C(F)(F)F | inactive | inactive | inactive | inactive | inactive |  | inactive |  | inactive | inactive | inactive | inactive |  | inactive | inactive | inactive | inactive | inactive | inactive | 
O=C(C(=O)c1ccccc1)c1ccccc1 | inactive | inactive |  | inactive | inactive |  |  |  |  | inactive | inactive | inactive | inactive | inactive | inactive | inactive | inactive | inactive |  | 
